In PubChem BioAssay AID1159569 (Broad Institute, 2015):
Entries with a potency or affinity are not part of this list. Records with an inconclusive call do not appear. Calls of active or inactive are those of the source. The rule behind the calls is not given here.

experiment: HepG2 cell cytotoxicity, dose response, cytotoxicity control, plate reader, dry powder samples (AID 1159569); settings: HepG2 cytotoxicity counterscreen; series mostly up to 50 µM

SMILES | outcome
CCCC(=O)Nc1ccc2c(c1)OC[C@@H](C)N(Cc1ccccc1F)C[C@@H](C)[C@H](OC)CN(C)C2=O | inactive
OC[C@H]1[C@@H](c2ccc(-c3cccnc3)cc2)[C@@H]2CN(CC3CC3)CCCCN12 | inactive
COc1ccc2c3c(n(C)c2c1)[C@@H](CO)N(C(=O)c1ccc(F)cc1)CC31CN(C(=O)Nc2ccc(F)cc2)C1 | inactive
C[C@H](CO)N1C[C@H](C)[C@@H](CN(C)C(=O)Nc2cccc3ccccc23)Oc2ccc(NC(=O)Cc3cn(C)c4ccccc34)cc2C1=O | inactive
COc1ccc(C#Cc2ccc3c(c2)O[C@@H](CN(C)C(=O)Nc2cccc(OC)c2)[C@H](C)CN([C@H](C)CO)S3(=O)=O)cc1 | inactive
COc1ccc2c3c([nH]c2c1)[C@@H](CO)N(Cc1ccccc1)CC31CCN(Cc2cncnc2)CC1 | inactive
COc1ccc(-c2ccc([C@H]3[C@H](C#N)N(C(=O)c4cccc(F)c4)[C@H]3CO)cc2)cc1 | inactive
COc1ccccc1S(=O)(=O)N(C)C[C@H]1OCc2ccccc2-c2c(n(C)c3ccccc23)C(=O)N([C@@H](C)CO)C[C@@H]1C | inactive
C[C@@H]1CN([C@H](C)CO)C(=O)c2cccc(NC(=O)c3ccc(-c4nccs4)cc3)c2O[C@H]1CN(C)Cc1ccc(C(F)(F)F)cc1 | inactive
C[C@H]1CN([C@@H](C)CO)C(=O)c2c(c3ccccc3n2C)-c2ccccc2CO[C@@H]1CN(C)C(=O)Nc1ccc(-c2ccccc2)cc1 | inactive
C[C@@H]1CN([C@@H](C)CO)C(=O)c2cccc(NC(=O)c3nc4ccccc4s3)c2O[C@H]1CN(C)C(=O)NC1CCCCC1 | inactive
O=C(Nc1ccccc1F)N1CCCCN2[C@H](CO)[C@H](c3ccc(C#Cc4cccnc4)cc3)[C@@H]2C1 | inactive
CC(C)(C)[S@@](=O)N1Cc2cc(C(=O)N[C@@H]3CCN(Cc4ccccc4)C3)nc(-c3cccc(-c4cccnc4)c3)c2[C@H]1CCO | inactive
O=C(Nc1ccccc1)N1CCCCN2[C@H](CO)[C@H](c3ccc(C#Cc4cccnc4)cc3)[C@@H]2C1 | inactive
COc1ccc(-c2ccccc2[C@H]2[C@@H](C#N)N(C(=O)C3CCCC3)[C@@H]2CO)cc1 | inactive
CC(C)NC(=O)Nc1ccc2c(c1)C(=O)N(C)[C@H]1CC[C@H](CC(=O)Nc3ccccc3)O[C@H]1CO2 | inactive
CO[C@@H]1CN(C)C(=O)c2ccc(NC(=O)c3ccc4c(c3)OCO4)cc2OC[C@@H](C)N(Cc2ccc3c(c2)OCO3)C[C@H]1C | inactive
O=C(c1ccncc1)N1CC(=O)N2[C@H](C1)[C@@H](c1ccc(-c3cccnc3)cc1)[C@@H]2CO | inactive
C[C@@H](NC(=O)C[C@H]1C[C@@H]2c3cc(NS(=O)(=O)c4ccc(F)cc4)ccc3O[C@@H]2[C@H](CO)O1)c1ccccc1 | inactive
COc1ccc2c3c([nH]c2c1)[C@H](CO)N(C(=O)C1CCCCC1)CC31CCN(Cc2nccs2)CC1 | inactive
COc1cccc(C#Cc2ccc([C@H]3[C@@H](CO)N(C(=O)C4CCC4)[C@H]3C#N)cc2)c1 | inactive
C[C@H](CO)N1C[C@H](C)[C@H](CN(C)S(=O)(=O)c2ccc(C#N)cc2)OCc2ccccc2-c2c(n(C)c3ccccc23)C1=O | inactive
C[C@@H]1CN([C@H](C)CO)S(=O)(=O)c2ccc(C#Cc3ccccc3F)cc2O[C@H]1CN(C)C(=O)c1ccc2c(c1)OCO2 | inactive
COc1ccc2c3c([nH]c2c1)[C@H](CO)NCC31CCN(C(=O)Nc2ccc3c(c2)OCO3)CC1 | inactive
CC(C)(C)[S@](=O)N1Cc2cc(C(=O)N[C@@H]3CCN(Cc4ccccc4)C3)nc(-c3cccc(-c4cccnc4)c3)c2[C@@H]1CCO | inactive
C[C@@H]1CN([C@@H](C)CO)C(=O)c2cccc(NC(=O)c3ccc(-c4nccs4)cc3)c2O[C@H]1CN(C)Cc1ccc(Cl)c(Cl)c1 | inactive
COc1cccc(-c2cccc(-c3nc(C(=O)NCc4ccc(Oc5ccccc5)cc4)cc4c3[C@@H](CCO)N(S(=O)C(C)(C)C)C4)c2)c1 (stereo not given in full) | inactive
N#C[C@@H]1[C@H](c2ccccc2C2=CCCCC2)[C@@H](CO)N1C(=O)c1cccc(F)c1 | inactive
O=C(c1cccc(F)c1)N1CC(=O)N2[C@H](C1)[C@@H](c1ccc(-c3cccnc3)cc1)[C@@H]2CO | inactive
OC[C@H]1CC[C@@H]2O[C@H](CCc3ccc(C#CCc4ccccc4)cc3)[C@H](n3cc(-c4ccccc4)nn3)C[C@@H]2O1 | inactive
